# According to PubChem BioAssay (Tox21):
# Several values for one entry are separate records, joined by “and”; a condition that tells them apart may be missing. Equal entries are not always repeated. Results filed as inconclusive are left out. Where a call stands in place of a potency, no number is given. The source holds several records for some structures; these can differ, active in one and inactive in another. Activity calls are given as the source filed them. Unless noted, calls follow the shape of the dose curve; as a rule, active = well fitted curve in the direction sought with a large enough effect in the repeat runs; inconclusive = weak or mixed curves; inactive = no such curve, though single readings can be large; an effect the other way counts as inactive or inconclusive.
# Tests used:
# [1] = target: Thyrotropin receptor (Homo sapiens) (UniProt P16473); experiment: qHTS assay to identify small molecule antagonists of the thyroid stimulating hormone receptor (TSHR) signaling pathway (AID 1259385; calls by dose curve; also: nearly all actives have a fitted effect of over 20% in size)
# Thyrotropin receptor (Homo sapiens), sequence (P16473 whole entry, looked up): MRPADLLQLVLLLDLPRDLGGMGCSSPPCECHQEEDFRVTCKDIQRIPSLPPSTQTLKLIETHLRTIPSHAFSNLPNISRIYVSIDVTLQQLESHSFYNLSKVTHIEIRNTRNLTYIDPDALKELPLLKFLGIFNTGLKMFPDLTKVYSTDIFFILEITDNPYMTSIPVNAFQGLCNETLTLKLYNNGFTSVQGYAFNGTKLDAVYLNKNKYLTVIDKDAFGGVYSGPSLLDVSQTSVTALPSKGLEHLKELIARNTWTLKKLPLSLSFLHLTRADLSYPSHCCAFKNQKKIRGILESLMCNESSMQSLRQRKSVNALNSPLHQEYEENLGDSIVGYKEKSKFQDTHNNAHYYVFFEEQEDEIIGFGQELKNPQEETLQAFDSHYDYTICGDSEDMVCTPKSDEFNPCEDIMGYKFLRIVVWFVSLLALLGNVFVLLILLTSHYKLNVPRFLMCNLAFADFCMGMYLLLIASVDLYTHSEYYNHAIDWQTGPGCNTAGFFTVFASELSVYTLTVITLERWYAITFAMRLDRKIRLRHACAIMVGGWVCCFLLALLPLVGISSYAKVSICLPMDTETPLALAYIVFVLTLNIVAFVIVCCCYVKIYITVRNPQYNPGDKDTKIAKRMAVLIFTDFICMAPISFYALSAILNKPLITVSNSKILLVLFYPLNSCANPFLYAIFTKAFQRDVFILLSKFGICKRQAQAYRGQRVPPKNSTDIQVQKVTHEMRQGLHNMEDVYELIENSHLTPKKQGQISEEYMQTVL
# Method in brief: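 Antagonist mode: compound-treated TSHR-expressing HEK293 cells were stimulated with 1.5 ng/mL TSH (final) in presence of Ro20-1724 for 30 min at RT. HTRF cAMP detection after 1 h; each compound tested at 15 concentrations, triplicate.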
# [2] = qHTS assay to identify small molecule agonists of the estrogen receptor alpha (ER-alpha) signaling pathway in the presence of an antagonist - cell viability counter screen (AID 1259386);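 also: series mostly up to about 92 µM; cells exposed to compounds for 22 h at 37 °C before the viability read; nearly all actives have a fitted effect of over 30% in size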
# Method in brief: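 VM7Luc4E2 cells (endogenous full-length ER-alpha, 4×ERE-luciferase) were held 5 days in phenol red-free medium with 10% charcoal-stripped FBS, plated, then given 10.0nM ICI-182,780 and compounds at 15 concentrations for 22hr at 37C; viability read by CellTiter-Fluor fluorescence.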
# [3] = target: Progesterone receptor (Homo sapiens) (UniProt P06401); experiment: qHTS assay to identify small molecule agonists of the progesterone receptor (PR) signaling pathway (AID 1346784; calls by dose curve; also: nearly all actives have a fitted effect of over 30% in size)
# Progesterone receptor (Homo sapiens), sequence (P06401 whole entry, looked up): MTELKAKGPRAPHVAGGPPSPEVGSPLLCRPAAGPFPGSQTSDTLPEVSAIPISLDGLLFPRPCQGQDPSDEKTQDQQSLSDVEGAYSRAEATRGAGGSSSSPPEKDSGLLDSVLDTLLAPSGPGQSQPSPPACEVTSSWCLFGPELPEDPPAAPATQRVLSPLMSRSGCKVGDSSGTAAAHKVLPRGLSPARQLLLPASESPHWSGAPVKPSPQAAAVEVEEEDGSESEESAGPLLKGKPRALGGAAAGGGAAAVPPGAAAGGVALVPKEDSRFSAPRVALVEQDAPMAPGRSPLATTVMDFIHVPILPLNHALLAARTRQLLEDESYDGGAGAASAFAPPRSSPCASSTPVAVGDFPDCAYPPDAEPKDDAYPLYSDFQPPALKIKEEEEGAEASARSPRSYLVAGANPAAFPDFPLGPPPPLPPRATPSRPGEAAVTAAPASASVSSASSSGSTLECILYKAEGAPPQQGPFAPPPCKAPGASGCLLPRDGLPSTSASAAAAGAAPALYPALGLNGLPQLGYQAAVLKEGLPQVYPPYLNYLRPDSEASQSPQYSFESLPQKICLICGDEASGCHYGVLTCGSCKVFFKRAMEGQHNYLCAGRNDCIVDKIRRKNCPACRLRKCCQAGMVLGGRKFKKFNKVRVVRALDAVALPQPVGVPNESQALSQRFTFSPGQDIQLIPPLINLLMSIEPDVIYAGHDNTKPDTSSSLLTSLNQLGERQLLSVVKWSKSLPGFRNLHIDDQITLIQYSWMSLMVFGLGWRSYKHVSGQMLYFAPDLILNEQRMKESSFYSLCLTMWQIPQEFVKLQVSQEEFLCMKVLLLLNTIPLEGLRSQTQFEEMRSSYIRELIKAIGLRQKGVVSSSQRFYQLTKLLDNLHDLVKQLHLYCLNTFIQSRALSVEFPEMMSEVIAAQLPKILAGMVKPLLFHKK
# Method in brief: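 PR-UAS-bla HEK 293T cells (beta-lactamase reporter under UAS) in 2% charcoal-stripped FBS, dosed with 23 nL compound after 6 hr, incubated 16hr at 37C. LiveBLAzer B/G FRET substrate added, fluorescence read after 2 hours.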
# [4] = target: Progesterone receptor (Homo sapiens) (UniProt P06401); experiment: qHTS assay to identify small molecule antagonists of the progesterone receptor (PR) signaling pathway (AID 1346795; active = well fitted inhibition curve with a large enough effect in the signal ratio in the repeat runs, not every such curve was filed as active; the % refers to the signal ratio)
# Method in brief: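 PR-UAS-bla HEK293T cells with beta-lactamase reporter under UAS control, in 2% charcoal-stripped FBS, treated with compounds plus 1 nM promegestone (R5020, final) for 16 hr at 37C. Read-out: FRET beta-lactamase substrate fluorescence after 2 hr at room temperature.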
# [5] = qHTS assay to identify small molecule antagonists of the progesterone receptor (PR) signaling pathway - cell viability counter screen (AID 1346798); also: series mostly up to about 92 µM; nearly all actives have a fitted effect of over 50% in size
# Method in brief: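 PR-UAS-bla HEK293T cells, 3,000/well in 2% charcoal-stripped FBS medium, dosed with compounds plus R5020 agonist and incubated 16 h at 37C. Viability then measured in the same wells by CellTiter-Glo luminescence after 30 min at RT.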
# [6] = qHTS assay to identify small molecule agonists of the progesterone receptor (PR) signaling pathway - cell viability counter screen (AID 1346799; calls by dose curve; also: nearly all actives have a fitted effect of over 45% in size)
# Method in brief: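 Counter screen in the PR-UAS-bla HEK293T wells (2% charcoal-stripped FBS, 16 h compound exposure at 37 C) after the bla read. CellTiter-Glo added, 30 min at room temperature, luminescence read as cell viability.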
# [7] = qHTS assay to identify small molecule antagonists of the TGF-beta/Smad signaling pathway - cell viability counter screen (AID 1346824); also: nearly all actives have a fitted effect of over 50% in size
# Method in brief: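 Cytotoxicity counter-screen run in the same wells as the beta-lactamase Smad reporter read: CellTiter-Glo luminescence after 30 min at room temperature. HEK 293T SBE-bla cells had 5 hr compound exposure at 37 C with TGF-beta1 (0.25 ng/mL stock).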
# [8] = qHTS assay to identify small molecule agonists of the TGF-beta/Smad signaling pathway - cell viability counter screen (AID 1346829); also: top concentration of the series differs between compounds; nearly all actives have a fitted effect of over 45% in size
# Method in brief: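 After overnight seating at 37 C and 5% CO2, reporter cells got compounds for 5 hr and FRET substrate for 2 hr; cell viability then came from CellTiter-Glo luminescence.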
# [9] = qHTS assay to identify small molecule agonists of the TGF-beta/Smad signaling pathway (AID 1346859; active = well fitted activation curve with a large enough effect in the signal ratio in the repeat runs, not every such curve was filed as active; the % refers to the signal ratio; also: series mostly up to about 77 µM)
# Method in brief: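 SBE-bla HEK293T cells plated overnight, then compound exposure for 5 h at 37 C. Beta-lactamase reporter read with LiveBLAzer B/G FRET substrate after 2 h at room temperature, fluorescence at 405 nm excitation, 460/530 nm emission.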
# [10] = target: Thyrotropin-releasing hormone receptor (Homo sapiens) (UniProt P34981); experiment: qHTS assay to identify small molecule antagonists of the thyrotropin-releasing hormone receptor (TRHR) signaling pathway (AID 1346877; active = well fitted inhibition curve with a large enough effect in the repeat runs, not every such curve was filed as active; also: series mostly up to about 51 µM)
# Thyrotropin-releasing hormone receptor (Homo sapiens), sequence (P34981 whole entry, looked up): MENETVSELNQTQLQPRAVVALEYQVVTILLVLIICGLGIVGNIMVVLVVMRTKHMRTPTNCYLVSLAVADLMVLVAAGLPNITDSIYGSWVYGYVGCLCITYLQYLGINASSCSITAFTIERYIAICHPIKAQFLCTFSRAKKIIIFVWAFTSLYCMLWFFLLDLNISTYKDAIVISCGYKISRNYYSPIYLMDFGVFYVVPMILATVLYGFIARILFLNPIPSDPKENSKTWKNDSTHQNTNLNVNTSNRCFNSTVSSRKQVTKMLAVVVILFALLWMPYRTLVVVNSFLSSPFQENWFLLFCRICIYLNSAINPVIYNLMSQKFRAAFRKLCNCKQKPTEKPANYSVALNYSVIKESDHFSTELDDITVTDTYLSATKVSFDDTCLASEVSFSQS
# Method in brief: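 TRHR-expressing HEK293 cells were seeded, cultured 18 h at 37 °C, then loaded with calcium dye for 2 h. Compounds were pre-incubated 5 min at room temperature before 1 nM TRH (final) was added, and kinetic fluorescence was recorded for 3 min.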
# [11] = target: Thyrotropin-releasing hormone receptor (Homo sapiens) (UniProt P34981); experiment: qHTS assay to identify small molecule agonists of the thyrotropin-releasing hormone receptor (TRHR) signaling pathway (AID 1346891; calls by dose curve; also: series mostly up to about 58 µM)
# Method in brief: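 HEK293 cells expressing TRHR plated 18 h at 37 C/5% CO2, calcium dye-loaded 2 h at 37 C, then compound added (agonist mode); kinetic calcium fluorescence read 3 min at 1 s intervals; 15 concentrations in triplicate.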
# [12] = Human pregnane X receptor (PXR) small molecule agonists, qHTS cell viability counter screen (AID 1346977); also: nearly all actives have a fitted effect of over 50% in size
# Method in brief: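 PXR-Luc HepG2 cells (2,000/well, 5% charcoal-stripped FBS) preincubated 5 hr, then exposed to compounds 24 hr at 37 C. Viability read in the same wells by CellTiter-Fluor fluorescence, reagent added at 23 hr, 1 hr incubation.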
# [13] = Caspase-3/7 induction in HepG2 cells by small molecules, qHTS assay (AID 1346978); also: nearly all actives have a fitted effect of over 15% in size
# Method in brief: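 Caspase-3/7 induction was measured by Caspase-Glo 3/7 luminescence (30 min, room temperature) after a 17 hr compound exposure of wild-type HepG2 cells seeded at 2,000 per well and pre-incubated 5 hr.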
# [14] = Caspase-3/7 induction in CHO-K1 cells by small molecules, qHTS assay (AID 1346980); also: nearly all actives have a fitted effect of over 15% in size
# Method in brief: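 Luminescent Caspase-Glo 3/7 read (30min, room temperature) quantified apoptosis induction. Cells were wild-type CHO-K1, treated with compound for 17hr at 37 C and 5% CO2.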
# [15] = Caspase-3/7 induction in HepG2 cells by small molecules, qHTS cell viability counter screen (AID 1346981); also: series mostly up to about 92 µM; nearly all actives have a fitted effect of over 30% in size
# Method in brief: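 Wild-type HepG2 cells (2,000/well) were allowed to settle for 5 hr at 37 C, 5% CO2, then dosed with compounds in DMSO by pin transfer. After 16 hr at 37 C, CellTiter-Fluor was added and fluorescence read 1 hr later.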
# [16] = target: Nuclear receptor subfamily 1 group I member 2 (Homo sapiens) (UniProt O75469); experiment: Human pregnane X receptor (PXR) small molecule agonists, qHTS assay (AID 1346982); also: nearly all actives have a fitted effect of over 35% in size; also: potency is read from the fitted curve at half-maximal effect
# Nuclear receptor subfamily 1 group I member 2 (Homo sapiens), sequence (O75469 whole entry, looked up): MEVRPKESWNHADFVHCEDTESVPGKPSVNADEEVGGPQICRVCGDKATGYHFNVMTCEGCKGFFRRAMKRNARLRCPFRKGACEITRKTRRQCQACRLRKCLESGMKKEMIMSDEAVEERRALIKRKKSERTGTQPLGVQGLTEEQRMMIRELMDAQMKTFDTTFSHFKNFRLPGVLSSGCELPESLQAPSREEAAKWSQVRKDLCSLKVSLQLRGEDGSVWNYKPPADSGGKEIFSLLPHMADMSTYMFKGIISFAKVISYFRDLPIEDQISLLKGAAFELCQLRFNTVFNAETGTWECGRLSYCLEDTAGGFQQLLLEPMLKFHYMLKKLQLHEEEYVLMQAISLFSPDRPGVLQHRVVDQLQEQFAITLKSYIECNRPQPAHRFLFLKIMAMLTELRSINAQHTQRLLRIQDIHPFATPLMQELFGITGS
# Method in brief: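 PXR-Luc HepG2 cells (CYP3A4 promoter-driven luciferase) were seeded in medium with 5% charcoal-stripped FBS, left 5 hr at 37 C, then exposed to compounds in DMSO for 24 hr. Luminescence was read after ONE-Glo addition.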
# [17] = Caspase-3/7 induction in CHO-K1 cells by small molecules, qHTS cell viability counter screen (AID 1346979); also: nearly all actives have a fitted effect of over 35% in size; also: potency is read from the fitted curve at half-maximal effect
# Method in brief: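 Wild-type CHO-K1 cells (1,500/well) treated with compound after 5 h plating; after 16 h at 37C, viability read as CellTiter-Fluor fluorescence following 1 h reagent incubation, in the same wells as the caspase read.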
# [18] = target: Nuclear receptor subfamily 1 group I member 2 (Rattus norvegicus) (UniProt Q9R1A7); experiment: Rat pregnane X receptor (rPXR) activation by small molecules, qHTS assay (AID 1346983); conditions: rPXR luciferase reporter cells, One-Glo luminescence, 24 h; max activation: stronger effect = higher value; also: nearly all actives have a fitted effect of over 20% in size
# Nuclear receptor subfamily 1 group I member 2 (Rattus norvegicus), sequence (Q9R1A7 whole entry, looked up): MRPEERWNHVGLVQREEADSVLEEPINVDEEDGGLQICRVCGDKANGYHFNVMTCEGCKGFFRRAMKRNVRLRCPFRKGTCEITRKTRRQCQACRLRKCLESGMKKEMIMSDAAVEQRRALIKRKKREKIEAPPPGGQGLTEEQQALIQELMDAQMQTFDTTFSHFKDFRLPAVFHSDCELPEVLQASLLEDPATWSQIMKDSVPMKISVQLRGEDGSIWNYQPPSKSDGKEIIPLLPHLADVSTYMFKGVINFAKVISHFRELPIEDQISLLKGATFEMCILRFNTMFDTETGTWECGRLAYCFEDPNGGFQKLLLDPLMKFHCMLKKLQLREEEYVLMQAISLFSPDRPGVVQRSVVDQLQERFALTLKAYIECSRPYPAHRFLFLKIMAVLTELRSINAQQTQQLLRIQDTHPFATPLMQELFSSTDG
# Method in brief: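 Luminescent readout (One-Glo luciferase, 30 min room temperature) followed 24 hr compound treatment at 37 C of rPXR cells plated 2,000 per well and preincubated 5hr; qHTS format with compounds delivered in DMSO.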
# [19] = target: Nuclear receptor subfamily 1 group I member 2 (Homo sapiens) (UniProt O75469); experiment: CYP3A4 induction through human pregnane X receptor (PXR) by small molecules, qHTS assay (AID 1346984); also: nearly all actives have a fitted effect of over 40% in size
# Method in brief: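 DPX-2 cells (HepG2 co-transfected with PXR and CYP3A4 promoter-luciferase) treated with compounds 24 h at 37C; luciferin-IPA CYP3A4 substrate 3uM final added for 3 h, then One-Glo; luminescence read. qHTS format.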
# [20] = target: Nuclear receptor subfamily 1 group I member 2 (Homo sapiens) (UniProt O75469); experiment: Human pregnane X receptor (PXR) activation by small molecules, qHTS assay (AID 1346985); also: nearly all actives have a fitted effect of over 40% in size
# Method in brief: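 DPX-2 cells (HepG2 co-transfected with a PXR response element and a CYP3A4-promoter luciferase construct) were seeded at 2,000 per well, rested 5 hr at 37C, then exposed to DMSO-dissolved compounds for 24 hr. Activation was read as luciferase luminescence.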
SMILES,outcome [1],Potency [2],Potency [3],Potency [4],Potency [5],outcome [6],Potency [7],Potency [8],outcome [9],outcome [10],outcome [11],Potency [12],outcome [13],outcome [14],Potency [15],Potency [16],Potency [17],max activation [18],Potency [19],Potency [20]
FC(F)(F)c1ccc(Cl)cc1,inactive,inactive,inactive,inactive,inactive,inactive,inactive,inactive,inactive,inactive,inactive,inactive,inactive,inactive,inactive,inactive,,,,
Nc1cccc(Cl)c1,inactive,inactive,inactive,inactive,inactive,inactive,inactive,inactive,inactive,,,inactive,inactive,inactive,inactive,inactive,,,,
[N-]=[N+]=CC(=O)OC[C@H](N)C(=O)O,inactive,inactive,inactive,inactive,inactive,inactive,inactive,inactive,inactive,,,inactive,inactive,inactive,inactive,inactive,inactive,,,
O=[N+]([O-])c1ccc(Cl)cc1,inactive,inactive,inactive,inactive,inactive,inactive,inactive,inactive,inactive,inactive,,inactive,inactive,inactive,inactive,inactive,48.2 µM (active) and inactive,,,
Cc1cccc(C)c1N,inactive,inactive,inactive,inactive,inactive,inactive,inactive,inactive,inactive,inactive,,inactive,inactive,inactive,inactive,inactive,inactive,,,
OCCCCO,inactive,inactive,inactive,inactive,inactive,inactive,inactive,inactive,inactive,inactive,,inactive,inactive,inactive,inactive,,,,,
CC[N+](=O)[O-],inactive,inactive,inactive,inactive,inactive,inactive,inactive,inactive,inactive,,,inactive,inactive,inactive,inactive,inactive,inactive,,,
ClCCOCCCl,inactive,inactive,inactive,inactive,inactive,inactive,inactive,inactive,inactive,inactive,,inactive,inactive,inactive,inactive,inactive,inactive,,,
N#Cc1ccccn1,inactive,inactive,inactive,inactive,inactive,inactive,inactive,inactive,inactive,inactive,inactive,inactive,inactive,inactive,inactive,inactive,inactive,,,
Nc1ccc([As](=O)(O)O)cc1,inactive,inactive,inactive,inactive,inactive,inactive,inactive,inactive,inactive,inactive,inactive,inactive,inactive,inactive,inactive,inactive,,-1.25% (inactive),inactive,inactive
CN(C)C(=O)Nc1cccc(C(F)(F)F)c1,inactive,inactive,inactive,inactive,inactive,inactive,inactive,inactive,inactive,inactive,,inactive,inactive,inactive,inactive,inactive,,,,
CCOC(=O)CC(SP(=O)(OC)OC)C(=O)OCC (centres undefined),inactive,inactive,inactive,inactive,inactive,inactive,inactive,inactive,inactive,inactive,inactive,inactive,inactive,inactive,inactive,inactive,,,,
CCCCC(CC)C(=O)Cl (centres undefined),inactive,inactive,inactive,inactive,inactive,inactive,inactive,inactive,inactive,inactive,,inactive,inactive,inactive,inactive,inactive,inactive,,,
OCc1ccco1,inactive,inactive,inactive,inactive,inactive,inactive,inactive,inactive,inactive,inactive,inactive,inactive,inactive,inactive,inactive,inactive,inactive,,,
Cl/C=C/Cl,inactive,,inactive,inactive,inactive,inactive,inactive,inactive,inactive,inactive,,inactive,inactive,inactive,inactive,inactive and 29.6 µM (active),inactive,,,
Cc1ccc(N)cc1,inactive,inactive,inactive,inactive,inactive,inactive,inactive,inactive,inactive,,,inactive,inactive,inactive,inactive,4.35 µM (active) and 29.6 µM (active) and 27.3 µM (active),,,,
C=C(C)C(=O)OCC(CC)CCCC (centres undefined),inactive,inactive,inactive,inactive,,inactive,inactive,inactive,inactive,,,inactive,inactive,inactive,inactive,inactive,,,,
CC(=O)/C=C/c1ccccc1,inactive,,inactive,inactive,inactive,inactive,inactive,inactive,inactive,inactive,,inactive,inactive,inactive,inactive,inactive,inactive,,,
